We go through four compounds from PubChem BioAssay (EPA / NIEHS).

Calls of active or inactive are those of the source. Rule for the calls: active = hit-call score of the fitted dose curve at least 0.9, where 1 is the maximum; inactive = score below 0.9.

Conditions in all cases: mRNA level, 48 h; actives raise or lower the signal
Read-out in one assay: MYC, MYC (gene 4609)
Nature of the assay: LTEA_HepaRG_MYC: Life Technologies and Expression Analysis (LTEA) Assay for MYC using HepaRG (AID 2283518). The essentials: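 Cells are thawed, plated and cultured 48 h, then treated for 48 h with test chemicals (eight half-log concentrations from 100 uM, 0.5% DMSO vehicle). RNA is isolated and MYC expression quantified by qRT-PCR against three housekeeping genes.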

Read-out in assay [1]: matrix metalloproteinase-3 (MMP3), MMP3 (gene 4314)
Nature of the assay: LTEA_HepaRG_MMP3: Life Technologies and Expression Analysis (LTEA) Assay for matrix metalloproteinase-3 (MMP3) using HepaRG (AID 2283519). The essentials: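 Differentiated human HepaRG cells, plated 48 h on collagen I, were exposed in duplicate for 48 h in serum-free induction medium to eight half-log concentrations up to 100 uM in 0.5% DMSO. MMP3 mRNA was quantified by TaqMan qRT-PCR, normalised to ACTB, GAPDH and POLR2A.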

Read-out in assay [2]: Paternally Expressed 10 (PEG10), PEG10 (gene 23089)
The assay can be described thus: LTEA_HepaRG_PEG10: Life Technologies and Expression Analysis (LTEA) Assay for Paternally Expressed 10 (PEG10) using HepaRG (AID 2283520). The essentials: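 HepaRG, 48 h post-plating → serum-free induction medium → 48 h chemical exposure (duplicate, 8-pt, max 100 uM, half-log, 0.5% DMSO) → lysis in RLT → TaqMan qRT-PCR for PEG10, ACTB/GAPDH/POLR2A normalisation.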

Read-out in assay [3]: Protein phosphatase 2A (PPP2R4), PTPA (gene 5524)
The assay can be described thus: LTEA_HepaRG_PPP2R4: Life Technologies and Expression Analysis (LTEA) Assay for Protein phosphatase 2A (PPP2R4) using HepaRG (AID 2283522). The method in brief:
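Readout is PPP2R4 transcript level by microfluidic qRT-PCR after 48 h chemical treatment of human HepaRG liver cells. Concentrations spanned 100 uM downward in half-log steps; gain or loss of signal was fitted relative to DMSO.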

Read-out in assay [4]: Phosphatase and tensin (PTEN), PTEN (gene 5728)
The assay can be described thus: LTEA_HepaRG_PTEN: Life Technologies and Expression Analysis (LTEA) Assay for Phosphatase and tensin (PTEN) using HepaRG (AID 2283523). The method in brief:
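Differentiated human HepaRG cells, plated 48 h then switched to serum-free induction medium, were exposed in duplicate for 48 h to eight half-log concentrations up to 100 uM in 0.5% DMSO. PTEN mRNA measured by TaqMan qRT-PCR, normalized to ACTB/GAPDH/POLR2A, bidirectional fit versus DMSO.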

Read-out in assay [5]: solute carrier (SLC22A1), SLC22A1 (gene 6580)
Nature of the assay: LTEA_HepaRG_SLC22A1: Life Technologies and Expression Analysis (LTEA) Assay for solute carrier (SLC22A1) using HepaRG (AID 2283524). The method in brief: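 Human HepaRG cells were plated 48 h, switched to serum-free induction medium, then exposed in duplicate for 48 h to 8-point half-log series from 100 uM in 0.5% DMSO. SLC22A1 mRNA measured by qRT-PCR, normalized to ACTB/GAPDH/POLR2A, fitted bidirectionally versus DMSO.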

Read-out in assay [6]: Pyruvate Dehydrogenase Kinase 4 (PDK4), PDK4 (gene 5166)
Nature of the assay: LTEA_HepaRG_PDK4: Life Technologies and Expression Analysis (LTEA) Assay for Pyruvate Dehydrogenase Kinase 4 (PDK4) using HepaRG (AID 2283525). The method in brief: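 Differentiated human HepaRG cells, pre-cultured 48 h, were exposed in duplicate for 48 h in serum-free induction medium to eight half-log concentrations up to 100 uM in 0.5% DMSO. PDK4 mRNA was quantified by qRT-PCR, normalized to ACTB, GAPDH and POLR2A, bidirectional fitting versus DMSO.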

Read-out in assay [7]: Nuclear factor erythroid 2-related factor 2 (Homo sapiens) (UniProt Q16236)
The assay can be described thus: LTEA_HepaRG_NFE2L2: Life Technologies and Expression Analysis (LTEA) Assay for Nuclear factor erythroid 2-related factor 2 (NFE2L2) Transcription Factor using HepaRG (AID 2283527). The method in brief:
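Differentiated human HepaRG cells in serum-free induction medium were exposed for 48 h to eight concentrations (top 100 uM, half-log dilutions, 0.5% DMSO), in duplicate. NFE2L2 mRNA was quantified by TaqMan qRT-PCR, normalized to ACTB, GAPDH and POLR2A, with bidirectional fitting versus DMSO.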

Read-out in assay [8]: succinate dehydrogenase complex iron sulfur subunit B (SDHB), SDHB (gene 6390)
The assay can be described thus: LTEA_HepaRG_SDHB: Life Technologies and Expression Analysis (LTEA) Assay for succinate dehydrogenase complex iron sulfur subunit B (SDHB) using HepaRG (AID 2283528). The essentials: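 SDHB transcript level read by TaqMan qRT-PCR, housekeeping-normalised (ACTB, GAPDH, POLR2A), after 48 h chemical treatment of plated HepaRG cells; eight concentrations top 100 uM, half-log steps, 0.5% DMSO, duplicates; fitted both directions against DMSO.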

Read-out in assay [9]: Signal transducer and activator of transcription 3 (Homo sapiens) (UniProt P40763)
Nature of the assay: LTEA_HepaRG_STAT3: Life Technologies and Expression Analysis (LTEA) Assay for Signal transducer and activator of transcription (STAT3) using HepaRG (AID 2283529). The essentials: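 Differentiated human HepaRG cells in serum-free induction medium were exposed in duplicate for 48 h to eight half-log concentrations up to 100 uM in 0.5% DMSO. STAT3 mRNA was quantified by TaqMan qRT-PCR, normalized to ACTB, GAPDH and POLR2A, and fitted bidirectionally against DMSO.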

Read-out in assay [10]: solute carrier (SLCO1B1), SLCO1B1 (gene 10599)
The assay can be described thus: LTEA_HepaRG_SLCO1B1: Life Technologies and Expression Analysis (LTEA) Assay for solute carrier (SLCO1B1) using HepaRG (AID 2283530). The method in brief:
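Gain or loss of SLCO1B1 mRNA is fitted against the 0.5% DMSO vehicle in human HepaRG liver cells treated 48 h at up to 100 uM in half-log steps. Expression comes from qRT-PCR normalized to endogenous controls.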

Read-out in assay [11]: sulfotransferase 2A1 (SULT2A1), SULT2A1 (gene 6822)
The assay can be described thus: LTEA_HepaRG_SULT2A1: Life Technologies and Expression Analysis (LTEA) Assay for sulfotransferase 2A1 (SULT2A1) using HepaRG (AID 2283531). The essentials: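 Cells were plated and cultured 48 h, switched to serum-free induction medium, then dosed in duplicate for 48 h (8 concentrations, max 100 uM). RNA was isolated and SULT2A1 expression measured by qRT-PCR; gain or loss of signal fitted relative to DMSO.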

Read-out in assay [12]: Transforming Growth Factor (TGFA), TGFA (gene 7039)
The assay can be described thus: LTEA_HepaRG_TGFA: Life Technologies and Expression Analysis (LTEA) Assay for Transforming Growth Factor (TGFA) using HepaRG (AID 2283532). The essentials:
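Differentiated human HepaRG cells, plated 48 h then switched to serum-free induction medium, were exposed in duplicate for 48 h to 8-point half-log series from 100 uM in 0.5% DMSO. TGFA mRNA measured by qRT-PCR, normalized to ACTB/GAPDH/POLR2A, bidirectional fit versus DMSO.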

Read-out in assay [13]: Transforming Growth Factor (TGFB1), TGFB1 (gene 7040)
Nature of the assay: LTEA_HepaRG_TGFB1: Life Technologies and Expression Analysis (LTEA) Assay for Transforming Growth Factor (TGFB1) Transporter using HepaRG (AID 2283533). The essentials:
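Expression change of TGFB1 in human HepaRG cells is measured after a 48 h chemical exposure, up to 100 uM in 0.5% DMSO vehicle. Curves are fitted in both directions relative to the DMSO baseline.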

Read-out in the next assay: TIMP1, TIMP1 (gene 7076)
Nature of the assay: LTEA_HepaRG_TIMP1: Life Technologies and Expression Analysis (LTEA) Assay for TIMP1 using HepaRG (AID 2283534). The essentials: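 We dosed human liver HepaRG cultures for 48 hours with up to 100 uM test chemical and measured TIMP1 expression by qRT-PCR. Activity in either direction is fitted relative to the 0.5% DMSO vehicle.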

Read-out in assay [14]: Tumor necrosis factor receptor 1 (TNFRSF1A), TNFRSF1A (gene 7132)
Nature of the assay: LTEA_HepaRG_TNFRSF1A: Life Technologies and Expression Analysis (LTEA) Assay for Tumor necrosis factor receptor 1 (TNFRSF1A) using HepaRG (AID 2283535). The essentials: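 Expression of TNFRSF1A in human HepaRG liver cells was measured by qRT-PCR 48 h after chemical dosing (maximum 100 uM). Bidirectional curve fitting used 0.5% DMSO as baseline.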

Read-out in assay [15]: Thyroid Hormone Responsive (THRSP), THRSP (gene 7069)
The assay can be described thus: LTEA_HepaRG_THRSP: Life Technologies and Expression Analysis (LTEA) Assay for Thyroid Hormone Responsive (THRSP) using HepaRG (AID 2283536). The method in brief: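 Differentiated human HepaRG cells were exposed in duplicate for 48 h in serum-free induction medium to eight concentrations (top 100 uM, half-log steps, 0.5% DMSO). Expression was quantified by TaqMan qRT-PCR, normalized to ACTB, GAPDH and POLR2A, with bidirectional fitting against DMSO.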

Read-out in assay [16]: NAD(P)H dehydrogenase [quinone] 1 (NQO1), NQO1 (gene 1728)
Nature of the assay: LTEA_HepaRG_NQO1: Life Technologies and Expression Analysis (LTEA) Assay for NAD(P)H dehydrogenase [quinone] 1 (NQO1) using HepaRG (AID 2283526). The method in brief:
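HepaRG, 48 h post-plating → serum-free induction medium → test chemical 48 h (duplicate, 100 uM top, half-log x8, 0.5% DMSO) → RNA isolation → qRT-PCR, ACTB/GAPDH/POLR2A normalization; bidirectional curve fit vs DMSO baseline.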

Read-out in assay [17]: Cellular tumor antigen p53 (Homo sapiens) (UniProt P04637)
Nature of the assay: LTEA_HepaRG_TP53: Life Technologies and Expression Analysis (LTEA) Assay for Tumor Protein P53 (TP53) using HepaRG (AID 2283537). The essentials:
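TP53 transcript measured by qRT-PCR, normalized to three housekeeping genes, after 48 h treatment of human HepaRG cultures with chemicals from 100 uM downward in half-log steps (0.5% DMSO vehicle, serum-free induction medium). Up- or down-regulation fitted against DMSO.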

Chain of Nuclear factor erythroid 2-related factor 2 (Homo sapiens) (Q16236 whole entry, looked up): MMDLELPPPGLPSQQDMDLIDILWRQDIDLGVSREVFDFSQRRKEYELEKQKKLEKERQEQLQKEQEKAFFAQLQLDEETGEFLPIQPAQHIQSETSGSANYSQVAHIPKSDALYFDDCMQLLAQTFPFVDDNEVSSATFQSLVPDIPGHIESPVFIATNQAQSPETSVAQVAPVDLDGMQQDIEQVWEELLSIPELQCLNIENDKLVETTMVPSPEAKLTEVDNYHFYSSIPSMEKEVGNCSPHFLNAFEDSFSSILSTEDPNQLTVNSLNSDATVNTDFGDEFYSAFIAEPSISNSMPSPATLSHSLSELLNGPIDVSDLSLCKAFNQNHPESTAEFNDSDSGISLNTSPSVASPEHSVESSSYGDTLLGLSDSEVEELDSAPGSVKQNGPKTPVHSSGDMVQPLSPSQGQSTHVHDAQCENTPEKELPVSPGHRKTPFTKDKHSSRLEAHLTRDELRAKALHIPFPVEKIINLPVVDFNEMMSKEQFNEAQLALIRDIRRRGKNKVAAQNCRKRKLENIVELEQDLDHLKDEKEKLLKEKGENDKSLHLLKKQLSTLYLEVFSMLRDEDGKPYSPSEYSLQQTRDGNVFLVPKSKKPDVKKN
Chain of Signal transducer and activator of transcription 3 (Homo sapiens) (P40763 whole entry, looked up): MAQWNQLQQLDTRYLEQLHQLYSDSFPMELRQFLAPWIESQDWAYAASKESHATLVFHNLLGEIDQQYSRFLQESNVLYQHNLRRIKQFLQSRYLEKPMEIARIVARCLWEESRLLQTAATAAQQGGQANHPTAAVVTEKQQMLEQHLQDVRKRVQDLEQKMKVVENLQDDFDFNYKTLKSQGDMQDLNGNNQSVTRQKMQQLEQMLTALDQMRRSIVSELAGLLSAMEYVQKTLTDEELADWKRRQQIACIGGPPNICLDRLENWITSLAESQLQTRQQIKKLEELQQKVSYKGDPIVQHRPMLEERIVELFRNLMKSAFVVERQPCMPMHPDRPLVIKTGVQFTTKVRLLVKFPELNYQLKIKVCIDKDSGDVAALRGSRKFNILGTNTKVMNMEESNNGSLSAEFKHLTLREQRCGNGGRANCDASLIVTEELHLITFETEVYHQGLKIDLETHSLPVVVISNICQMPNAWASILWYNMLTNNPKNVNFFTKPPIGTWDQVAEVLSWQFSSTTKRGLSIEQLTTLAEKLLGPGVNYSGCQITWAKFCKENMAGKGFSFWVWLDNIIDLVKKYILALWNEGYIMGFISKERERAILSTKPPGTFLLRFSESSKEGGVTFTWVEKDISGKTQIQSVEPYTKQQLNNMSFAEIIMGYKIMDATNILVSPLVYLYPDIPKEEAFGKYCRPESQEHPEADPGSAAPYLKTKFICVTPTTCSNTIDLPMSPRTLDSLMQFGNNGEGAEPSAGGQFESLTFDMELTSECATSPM
Chain of Cellular tumor antigen p53 (Homo sapiens) (P04637 whole entry, looked up): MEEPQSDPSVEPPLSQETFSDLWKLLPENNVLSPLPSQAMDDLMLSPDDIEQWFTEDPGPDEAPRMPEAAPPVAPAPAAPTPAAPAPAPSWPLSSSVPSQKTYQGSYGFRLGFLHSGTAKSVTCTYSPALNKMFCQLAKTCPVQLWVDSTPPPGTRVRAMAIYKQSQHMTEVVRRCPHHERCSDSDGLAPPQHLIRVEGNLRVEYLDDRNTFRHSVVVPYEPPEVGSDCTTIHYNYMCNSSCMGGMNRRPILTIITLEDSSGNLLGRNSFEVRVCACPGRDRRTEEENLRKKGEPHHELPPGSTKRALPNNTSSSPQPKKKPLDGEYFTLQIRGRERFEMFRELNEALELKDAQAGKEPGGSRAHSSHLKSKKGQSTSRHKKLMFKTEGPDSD

The AC50 is the concentration giving half of the maximal activity seen. On to `CC(=O)CC(c1ccccc1)c1c(O)c2ccccc2oc1=O` (stereo not given), for which the outcome with MYC, MYC (gene 4609) is “inactive”; in [1] it was “inactive”; in [2], “inactive”; in assay [3], “inactive”; in [4], “inactive”; in assay [5], “inactive”. The compound was called inactive in assay [6], in assay [7], in assay [8], in assay [9], in assay [10] and in [11]. The outcome was “inactive” in assay [12]; “inactive” in assay [13]; “inactive” in the assay with TIMP1, TIMP1 (gene 7076); “inactive” in assay [14]. For the same compound, in assay [15], the AC50 is 34.5 µM (active).
For the compound `S=c1[nH]c2ccccc2s1`, the outcome with MYC, MYC (gene 4609) is “inactive”; in assay [1], “inactive”; in [2], “inactive”; in [3] it was “inactive”; in assay [4] it was “inactive”; in assay [5], “inactive”. Further, the compound was called inactive in [6], in [16], in assay [7], in [8], in [9] and in assay [10]. Moreover, the outcome is “inactive” in assay [11]; “inactive” in assay [12]; “inactive” in [13]; “inactive” with TIMP1, TIMP1 (gene 7076); “inactive” in assay [14]; “inactive” in assay [15]. Also, the call in assay [17] was inactive.
In the case of `CC(COCC(C)OC(=O)c1ccccc1)OC(=O)c1ccccc1` (stereo not given), the outcome with MYC, MYC (gene 4609) was “inactive”; in [1], “inactive”; in assay [2], “inactive”; in assay [3], “inactive”; in assay [4], “inactive”; in [5], “inactive”. In addition, the outcome in assay [6], in [16], in assay [7], in [8], in assay [9] and in assay [10] was inactive. The compound was called inactive in assay [11], in [12], in assay [13], in assay [14] and in [15].
In the case of `CC(C)NCC(O)c1ccc(O)c(O)c1` (stereo not given), the outcome with MYC, MYC (gene 4609) was “inactive”; in assay [1], “inactive”; in assay [4], “inactive”; in assay [6], “inactive”; in assay [16] it was “inactive”; in assay [8], “inactive”. Moreover, the compound was called inactive in [9], in assay [12], in assay [13] and in assay [14]. Further, the AC50 was 149 nM (active) in [2]; 155 nM (active) in assay [3]; 209 nM (active) in assay [5]; 200 nM (active) in [7]; 136 nM (active) in assay [10]; 194 nM (active) in assay [11]. The AC50 in [15] was 0.179 µM (active).
